# Experimental data published in ChEMBL document CHEMBL3988442, “University of Dundee, Small-Polar-MMV Screening Library” (2021).
# Screen size: about 69,000 compounds; about 1,000 (1.4%) showed an effect of 50% or more. For the sample, strong results were picked, then their nearest neighbours and some compounds at random.
# System: Leishmania donovani
# Experiment: Leishmania intramacrophage assay
# Format: functional, organism-based
# Design: scale not given: in the data most compounds retested in dose-response had high values
structure (smiles),measurement,setting,value
CN(C)S(=O)(=O)c1ccc(-c2nc(C#N)c(NC(C)(C)C)o2)o1.Cl,Percent Effect,"30.3 µM, […]",70.96%
CNc1oc(-c2ccc(S(=O)(=O)N(C)C)o2)nc1C#N,Percent Effect,"30.3 µM, […]",-4.203%
CC(C)Nc1oc(-c2ccc(S(=O)(=O)N(C)C)o2)nc1C#N,Percent Effect,"30.3 µM, […]",16.53%
Cc1oc(-c2nc(C#N)c(NC3CC3)o2)cc1S(=O)(=O)N1CCCC1,Percent Effect,"30.3 µM, […]",1.943%
CN(C)S(=O)(=O)c1ccc(-c2nc(C#N)c(NC3CCCCC3)o2)o1,Percent Effect,"30.3 µM, […]",54.54%
CN(C)S(=O)(=O)c1ccc(-c2nc(C#N)c(NC3CC3)o2)o1,Percent Effect,"30.3 µM, […]",20.5%
Cc1ccc(N2C[C@H](C(=O)N3CCOCC3)[C@@H]3CCO[C@@H]3C2)nn1,Percent Effect,"30.3 µM, […]",10.85%
O=C(O)C(F)(F)F.c1csc(CN2CCn3c(Cn4cncn4)cnc3C2)n1,Percent Effect,"30 µM, 30.03 µM",0.7173%
CC(C)(C)c1noc(CCCC(=O)N2CCCC(c3ccn[nH]3)C2)n1 (stereo unspecified),Percent Effect,"30.3 µM, […]",-44.28%
COc1cc(S(=O)(=O)N2CCCc3ccccc32)cc(C(=O)O)c1OC,Percent Effect,"30 µM, 30.03 µM",1.897%
Cc1c(C(=O)NCc2ccnc(OCC(F)(F)F)c2)cnn1C,Percent Effect,30 µM,34.3%
O=C(c1ccccn1)N1CCc2c(nc(N3CCCC3)[nH]c2=O)C1,Percent Effect,"30 µM, 30.03 µM",-2.348%
Cc1cnn(-c2cccc(N3CCN(c4cc(C)nc(C)n4)CC3)n2)c1,Percent Effect,"30.3 µM, […]",-8.114%
Cc1cnn(-c2cccc(N3CCCC3)n2)c1,Percent Effect,"30.3 µM, […]",88.75%
Cc1cnn(-c2cccc(N3CCCCC3)n2)c1,Percent Effect,"30.3 µM, […]",-15%
c1c(CN2CCOCC2)nc2n1CCN(CC1CC1)C2,Percent Effect,"30.3 µM, […]",2.759%
CCc1csc(C2CCCN(C(=O)c3ccco3)C2)n1 (stereo unspecified),Percent Effect,30 µM,-22.84%
Cc1cccc(NS(=O)(=O)c2cc(C(=O)O)oc2C)c1,Percent Effect,"30.3 µM, […]",8.685%
COC(=O)c1ccn(COc2ccccc2Cl)n1,Percent Effect,"30.3 µM, […]",-5.219%
CC(C)(C)NC(=O)c1ccn(COc2ccccc2Cl)n1,Percent Effect,"30.3 µM, […]",62.54%
CC(C)(C)NC(=O)c1ccn(COc2c(Cl)cccc2Cl)n1,Percent Effect,"30.3 µM, […]",6.361%
c1nc(N2CCOC(Cn3cncn3)C2)c2cc[nH]c2n1 (stereo unspecified),Percent Effect,30 µM,24.06%
COCCN1CCCC(c2ncc(C(=O)N(C)C)c(C)n2)C1 (stereo unspecified),Percent Effect,"30.3 µM, […]",-9.482%
Cc1nc(NCC2CC2)nc2c1COCC21CCN(C(=O)NC(C)C)C1 (stereo unspecified),Percent Effect,"30.3 µM, […]",52.42%
Cc1nc(NCC2CC2)nc2c1COCC21CCN(C(=O)C(C)(C)C)C1 (stereo unspecified),Percent Effect,"30.3 µM, […]",-5.86%
COCCC(=O)N1CCC2(COCc3c(C)nc(NCC4CC4)nc32)C1 (stereo unspecified),Percent Effect,"30 µM, 30.03 µM",4.108%
Cn1ccnc1CN1CCC2(CC1)COC2.O=C(O)C(F)(F)F,Percent Effect,"30.3 µM, […]",21.73%
c1ccc(C2CCCN(Cc3cc4n(n3)CCNC4)CC2)cc1 (stereo unspecified),Percent Effect,"30.3 µM, […]",58.47%
O=C(CN1CCC(c2ccccc2)CC1)NCc1cc2n(n1)CCNC2,Percent Effect,"30.3 µM, […]",55.19%
O=C(CN1CC(c2ccccc2)CC1=O)NCc1cc2n(n1)CCNC2 (stereo unspecified),Percent Effect,"30.3 µM, […]",29.23%
O=C(CN1CCOc2ccccc2C1)NCc1cc2n(n1)CCNC2,Percent Effect,"30.3 µM, […]",5.311%
